Assay outcomes (PubChem BioAssay)
CCHF vOTU inh-1 = blocks the CCHF virus ovarian tumor domain protease | hit rate 0.55% among 370,000 | CCHFV vOTU protease, Pep-AMC fluorescence | inhibition, % at 11.5 µM | AID 651958; also: 0% = vehicle wells with enzyme and 100% = no enzyme wells
VHR inh abs = DUSP3 (human) phosphatase inhibition | recombinant VHR phosphatase, pNPP absorbance | inhibition, % at 13.3 µM | hit rate 0.52% among 290,000 | AID 1654; in the data active = inhibition above about 50%
Target sequence (P51452 whole entry, looked up): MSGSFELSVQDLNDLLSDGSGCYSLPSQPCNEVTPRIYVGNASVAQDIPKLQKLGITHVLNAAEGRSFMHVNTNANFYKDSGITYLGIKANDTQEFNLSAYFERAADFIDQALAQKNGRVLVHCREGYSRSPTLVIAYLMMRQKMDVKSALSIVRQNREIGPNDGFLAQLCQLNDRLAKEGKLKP
SSB-PriA inh = K. pneumoniae PriA-SSBct interaction inhibition; AlphaScreen SSBct-PriA binding, biotinylated peptide; inhibition, % at 33 µM; hit rate 0.6% among 430,000; in the data active = inhibition mostly above about 37%, no sharp cut-off; inactive = mostly below about 20%;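 also: plate controls were negative control peptide for no effect and reference peptide for full effect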
BH1578 lux ind = induces V. cholerae light production without autoinducers | V. cholerae BH1578 lux reporter, luminescence, 6 h | hit rate 0.16% among 350,000 | activation, % at 18.7 µM; in the data active = activation mostly above about 9.7%, no sharp cut-off
TcdB inh = blocks C. difficile toxin B glycohydrolase activity | P18177 | TcdB glycohydrolase enzymatic assay, plate reader | inhibition, % at 9.99 µM | hit rate 0.24% among 350,000 | AID 652162; in the data active = inhibition above about 10%
SARS 3CLpro inh = SARS-CoV 3CLpro protease inhibition | P0C6X7 | recombinant SARS-CoV 3CLpro, quenched FRET peptide cleavage | inhibition, % at 6 µM | hit rate 0.14% among 290,000 | AID 1706; in the data active = inhibition above about 12%
CCHF vOTU inh-2 = CCHFV vOTU protease inhibition, confirmation; hit rate 17% among 1,900; shares compounds with CCHF vOTU inh-1; Recombinant CCHFV vOTU, Pep-AMC fluorescence; inhibition, % at 11.5 µM
* marks the source's active call; other numbers are inactive results; i = inactive; · = no result shown. Only some compounds are listed: those with a hit (about 1.3% of all), similar ones and a draw of the others. Rule as the data show it, unless noted: active = inhibition above about 30%; inactive = the rest.

SMILES	CCHF vOTU inh-1	VHR inh abs	SSB-PriA inh	BH1578 lux ind	TcdB inh	SARS 3CLpro inh	CCHF vOTU inh-2
COc1cc(-c2c(C#N)c(N)nc3c2c(C)nn3-c2ccc(C)cc2)cc(OC)c1OC	·	·	-7	·	·	·	·
Cc1ccc2nc(-c3ccc(NC(=O)c4cccc([N+](=O)[O-])c4C(=O)O)cc3)sc2c1	·	·	16	·	·	·	·
O=C(O)/C=C/c1ccc(S(=O)(=O)Nc2ccc3[nH]c(=O)[nH]c3c2)cc1	33*	17	-1	i	1	-8	-4
CCCC(C)NC(=O)Cc1ccccc1 (stereo unspecified)	-7	6	2	0	1	-5	·
O=c1ccc2cc3c([nH]c4ccc(Br)cc43)oc-2c1O	32*	-9	·	0	·	5	9
COC(=O)N1CCC(CNC(=O)CCc2ccccc2Br)CC1	·	·	8	·	·	·	·
COc1cccc(Oc2cn[nH]c2-c2ccc(O)cc2O)c1	-3	-2	4	i	·	-5	·
Cc1ccc(S(=O)(=O)N2[C@@H](c3ccc(C(C)(C)C)cc3)C(C(=O)O)=CC[C@H]2c2ccc(C(C)C)cc2)cc1	47*	·	1	i	0	·	15
COc1cc(/C=N/N=C2/NC(=O)C(CC(=O)O)S2)ccc1OCc1ccc(Cl)cc1 (stereo unspecified)	34*	16	·	0	·	10	17
CCCCc1c(-c2ccccc2F)ncn1CCc1ccccc1OC	37*	·	·	·	1	·	7
CC(C)C[C@H](NC(=O)c1[nH]cnc1C(=O)Nc1ccccc1)C(=O)OC(C)(C)C	30*	15	-13	i	1	·	16
Oc1cc(NCCN2CCOCC2)cc2cccnc12	99*	·	-1	0	-3	·	46*
Cc1cc(C)c(S(=O)(=O)Nc2nnc(CC(C)C)s2)c(C)c1	30*	6	-3	0	1	6	-17
Cc1cc(C)c(S(=O)(=O)NCC(c2ccco2)N2CCc3ccccc3C2)c(C)c1 (stereo unspecified)	30*	·	-6	-1	1	·	3
CCCc1nc2c([nH]1)c(=O)n(C)c(=O)n2C	32*	60*	-1	i	1	-4	-29
COC(=O)c1ccccc1NC(=O)CC1CCCCN1S(=O)(=O)c1ccccc1 (stereo unspecified)	·	·	18	·	·	·	·
C=CCC[C@@H](CCCCC)OC(=O)/C=C/[C@H](O)[C@@H](O)C[C@H](O)CC=C	34*	·	·	·	4	·	18
Cc1noc(C)c1C(=O)OCC(=O)Nc1ccc(N2CCOCC2)cc1	32*	·	-6	0	2	·	-12
CCOc1ccc(S(=O)(=O)n2ccnc2CC)c2ccccc12	·	·	-13	·	·	·	·
COc1ccc(OC)c(CCNC(=O)C(C)n2nc(C)c3c(C)n(-c4ccccc4)nc3c2=O)c1 (stereo unspecified)	2	31	6	0	1	-2	·
CCN=c1scc(C)n1N=Cc1ccc(O)c(O)c1O	·	·	27	·	·	·	·
Cn1ccc2c(N(Cc3ccccc3)Cc3ccccc3)cc3c(c21)C1CCC3O1 (stereo unspecified)	44*	·	·	·	-3	·	-21
O=C1NC[C@H](Cc2ccc(O)cc2)N(C[C@@H]2CCCN2C[C@H](Cc2ccc(O)cc2)N2C[C@H](Cc3ccccc3)N(CCc3ccccc3)C(=O)C2=O)C1=O	34*	·	·	·	-7	·	-19
O=C(c1cccs1)N1C[C@H](O)[C@@H](n2cc(C3CC3)nn2)C[C@@H]1c1ccccc1	30*	·	·	0	-2	·	-22
CCOC(=O)C1(C)C=C(Nc2ccc(O)cc2)C(=O)N1c1ccc(O)cc1 (stereo unspecified)	91*	4	9	0	2	3	-15
SMILES	CCHF vOTU inh-1	VHR inh abs	SSB-PriA inh	BH1578 lux ind	TcdB inh	SARS 3CLpro inh	CCHF vOTU inh-2
COc1ccc(CNC(=O)c2c(C)oc3c2C(=O)c2ccccc2C3=O)cc1	54*	-4	10	1	-1	0	48*
O=C(c1ccco1)[C@@H]1[C@@H]2C(=O)N(c3ccc(F)cc3)C(=O)[C@@H]2C2c3ccccc3C=CN21 (stereo partly specified)	86*	25	·	·	·	-7	40*
Cc1ccc(S(=O)(=O)N2[C@@H](c3ccc(C(C)(C)C)cc3)C(C(=O)O)=CC[C@H]2c2ccc(Cl)cc2)cc1	42*	·	-8	-1	1	·	13
O=C(Cn1nc(C2CC2)c2cnn(-c3ccc(F)cc3)c2c1=O)OCc1ccccc1	·	·	-5	·	·	·	·
O=c1[nH]c(CN2CCc3ccccc3C2)nc2ccccc12	44*	7	-4	-7	·	4	12
O=c1c2nccnc2n(Cc2cccc(C(F)(F)F)c2)c(=O)n1Cc1ccc(F)cc1	·	·	7	·	·	·	·
CC1(C)CC(C(CCN(Cc2ccccc2)C(=O)c2ccco2)c2ccc(F)cc2)CCO1 (stereo unspecified)	33*	1	7	1	·	2	-2
C=CCn1c(=NC(=O)c2cc(Cl)ccc2[N+](=O)[O-])sc2cc(S(N)(=O)=O)ccc21	·	·	4	·	·	·	·
COc1ccc(C)cc1NC(=O)CSc1cc(-c2ccccn2)nc(C)n1	·	·	42	·	·	·	·
Cc1ccc(S(=O)(=O)N=C2C=C(Nc3cccc(C(=O)O)c3)C(=O)c3ccccc32)c(C)c1	·	·	15	·	·	·	·
COCc1cc(=O)n2[nH]cc(-c3ccccc3)c2n1	-60	12	-9	-1	1	0	·
COC(=O)COc1ccc(S(=O)(=O)NC2CCCCCC2)cc1	55*	14	4	5	·	0	-17
Cc1nc(N2CCN(C(=O)C3CCN(S(C)(=O)=O)CC3)CC2)cc(-n2cccc2)n1	·	·	-8	·	·	·	·
COc1ccc(-c2csc(NC(=O)c3ccccc3F)n2)cc1	-9	-20	-7	i	0	-7	·
O=c1c2ccccc2nc2n1CCC2	13	42	-8	-7	·	6	·
CN=c1sc2c(n1C)C(=O)c1ccccc1C2=O	80*	·	3	-2	1	·	79*
CCN(CC)S(=O)(=O)c1cccc(C(=O)NCCc2ccccc2)c1	2	·	-1	1	1	-2	·
C=CC[C@H](CC(=O)N(CCO)Cc1ccccc1)C(=O)N[C@@H](COC(=O)[C@@H](CC=C)CC(=O)OC(C)(C)C)Cc1c[nH]c2ccccc12	33*	·	23	0	-11	·	2
Cn1nc2c(c1NC(=O)C1CCCN(S(=O)(=O)c3ccccc3)C1)CCC2 (stereo unspecified)	·	·	5	·	·	·	·
O=C(O)CSc1cc(NS(=O)(=O)c2cccc([N+](=O)[O-])c2)c2ccccc2c1O	108*	69	22	0	-3	3	99*
c1cnc2c(c1)oc1cccnc12	·	·	24	·	·	·	·
Cc1ccc(-c2cc(C(=O)N3CCC(NC(=O)c4ccc5c(c4)OCO5)CC3)[nH]n2)c(C)c1	·	·	-4	·	·	·	·
Cc1ccc(NC2=CC(=NS(=O)(=O)c3cccs3)c3ccccc3C2=O)cc1	·	·	23	·	·	·	·
O=c1c2nc(N3CCOCC3)sc2c(-c2ccccc2)nn1Cc1ccc(Cl)cc1Cl	·	·	-6	·	·	·	·
O=c1[nH]c(-c2ccc(O)cc2)nc2scc(-c3cccs3)c12	-6	23	-11	0	1	3	·
